Test [1] in a line: qHTS assay to identify small molecule agonists of the RXR signaling pathway - cell viability counter screen (AID 1159529). Further: nearly all actives have a fitted effect of over 50% in size. Further: potency means the concentration at half of the fitted maximal effect. A digest of the protocol: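 RXR-alpha-UAS-bla HEK 293T cells in medium with 2% charcoal-stripped FBS were preincubated 5 hr, then exposed to compounds for 16 hr at 37 C. Viability was read as CellTiter-Glo luminescence after 30 min at room temperature.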
For orientation: Quantitative high-throughput screening tests each substance at several concentrations.

Test [2] can be described thus: qHTS assay to identify small molecule antagonists of the estrogen related receptor (ERR) signaling pathway from Tox21 library - cell viability counter screen (AID 1224834). Further: nearly all actives have a fitted effect of over 30% in size. Further: potency means the concentration at half of the fitted maximal effect. An outline of the steps:
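Cytotoxicity of test substances is gauged in the same ERR cells used for the antagonist screen, after 17.5 h of compound treatment at 37 C, by CellTiter-Fluor fluorescence measured after 30 min.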

In test [3] the target is Luciferin 4-monooxygenase (Photinus pyralis) (UniProt P08659). Kind of test: qHTS assay to identify small molecule inhibitors of firefly luciferase (AID 1224835). Further: nearly all actives have a fitted effect of over 25% in size. Further: potency means the concentration at half of the fitted maximal effect. An outline of the steps:
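Quantitative HTS format; KM concentrations of both substrates. Purified P. pyralis FLuc activity quantified from luminescence images.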

A short description of test [4]: qHTS assay to identify small molecule agonists of the constitutive androstane receptor (CAR) signaling pathway - cell viability counter screen (AID 1224836). Further: nearly all actives have a fitted effect of over 45% in size. Further: potency means the concentration at half of the fitted maximal effect. A digest of the protocol:
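HepG2 cells stably carrying hCAR and a CYP2B6-2.2kb reporter were plated 4 h, then given compounds at 15 concentrations plus PK11195 (final 0.75 uM). After 23 h at 37 C, viability was read by CellTiter-Fluor fluorescence.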

Test [5] addresses Nuclear receptor subfamily 1 group I member 3 (Homo sapiens) (UniProt Q14994). Kind of test: qHTS assay to identify small molecule antagonists of the constitutive androstane receptor (CAR) signaling pathway (AID 1224838). Further: nearly all actives have a fitted effect of over 40% in size. Further: potency means the concentration at half of the fitted maximal effect. A digest of the protocol: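 Compounds were titrated across 15 concentrations onto HepG2 cells double-stably expressing hCAR and a CYP2B6-2.2kb reporter, together with 50 nM CITCO (final). After 24 h at 37 C, luciferase activity was measured by luminescence.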

Test [6] shares this target. The test can be described thus: qHTS assay to identify small molecule agonists of the constitutive androstane receptor (CAR) signaling pathway (AID 1224839). Further: series mostly up to about 92 µM; nearly all actives have a fitted effect of over 15% in size. A digest of the protocol: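 HepG2 cells stably expressing hCAR and a CYP2B6-2.2kb luciferase reporter were treated with compounds at 15 concentrations plus 0.75 uM PK11195 (final) for 24 h at 37 C; luminescence was read after ONE-Glo addition.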

Test [7] is described as follows: qHTS assay to identify small molecule antagonists of the estrogen related receptor signaling pathway with the pleiotropic PPARgamma coactivator (PGC) from Tox21 10K library - cell viability counter screen (AID 1224840; active means well fitted cell-killing curve with a large enough effect in the repeat runs, not every such curve was filed as active; further: nearly all actives have a fitted effect of over 40% in size; further: potency means the concentration at half of the fitted maximal effect). An outline of the steps: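 Step one, plate 2,000 PGC/ERR cells per well; step two, incubate 6 h at 37 C/5% CO2; step three, pin-transfer compounds; step four, incubate 17.5 h; step five, add CellTiter-Fluor and read fluorescence after 30 min.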

A short description of test [8]: qHTS assay to identify small molecule agonists of the estrogen related receptor signaling pathway with the pleiotropic PPARgamma coactivator (PGC) from Tox21 10K library (AID 1224842). Further: nearly all actives have a fitted effect of over 15% in size. Further: potency means the concentration at half of the fitted maximal effect. An outline of the steps:
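PGC/ERR reporter cells (NTP line) were seeded 2,000 per well, rested 6 h at 37 C/5% CO2, then pin-dosed with compounds in DMSO for 18 h at 37 C; luciferase read by One-Glo luminescence after 30 min at room temperature.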

The nature of test [9]: qHTS assay to identify small molecule antagonists of the retinoic acid receptor (RAR) signaling pathway (AID 1159552; further: nearly all actives have a fitted effect of over 50% in size; further: potency means the concentration at half of the fitted maximal effect). An outline of the steps:
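RARE-luc C3RL4 cells; cpds + 1 uM (final) retinol, 6 hr, 37 C/5% CO2; luciferase reagent, 30 min RT, luminescence readout. Inhibitors of retinol-driven signal scored.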

Test [10] in a line: qHTS assay to identify small molecule antagonists of the constitutive androstane receptor (CAR) signaling pathway - cell viability counter screen (AID 1224837). Further: nearly all actives have a fitted effect of over 45% in size. Further: potency means the concentration at half of the fitted maximal effect. An outline of the steps: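 Multiplexed cytotoxicity read-out for the CAR antagonist screen: double-stable HepG2-CYP2B6-hCAR cells co-treated with 50 nM CITCO (final) and compound over 15 concentrations, incubated 23 hr, then assessed by CellTiter-Fluor fluorescence.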

Test [11] in a line: qHTS assay to identify small molecule agonists of the retinoic acid receptor (RAR) signaling pathway (AID 1159553). Further: potency means the concentration at half of the fitted maximal effect. An outline of the steps: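 Agonist activity was scored in C3RL4 cells bearing a retinoic acid response element luciferase construct. Cells were treated with compounds for 6 hr at 37 C, and luciferase signal was measured as luminescence.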
Test [12] addresses Thyrotropin receptor (Homo sapiens) (UniProt P16473). Kind of test: qHTS assay to identify small molecule agonists of the thyroid stimulating hormone receptor (TSHR) signaling pathway (AID 1224843; calls by dose curve; further: nearly all actives have a fitted effect of over 45% in size; further: potency means the concentration at half of the fitted maximal effect). A digest of the protocol: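 Cell line HEK293 with TSHR; density 800/well. Exposure 30 min RT. Readout HTRF cAMP (cAMP-d2/anti-cAMP-cryptate), 1 h RT before reading.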
A short description of test [13]: qHTS assay to identify small molecule antagonists of the retinoid acid receptor (RAR) signaling pathway - cell viability counter screen (AID 1159551). Further: nearly all actives have a fitted effect of over 35% in size. Further: potency means the concentration at half of the fitted maximal effect. A digest of the protocol:
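Cytotoxicity counter screen in C3RL4 cells: 6 h compound exposure with 1 uM retinol (final), viability from cellular ATP by luminescence.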

The nature of test [14]: qHTS assay to identify small molecule antagonists of the estrogen related receptor signaling pathway with the pleiotropic PPARgamma coactivator (PGC) from Tox21 10K library (AID 1224841; call rule not given here; further: actives are mostly falling curves and most rising ones were filed inactive; nearly all actives have a fitted effect of over 50% in size; further: potency means the concentration at half of the fitted maximal effect). A digest of the protocol:
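Antagonism in this quantitative HTS is taken from loss of luciferase signal in PGC/ERR cells. Cells (2,000/well) are treated with compounds in DMSO after a 6 h settling period and read by One-Glo luminescence after 18 h.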

This note sets out measurements from PubChem BioAssay (Tox21).

Values joined by “and” are separate entries in the source; they are usually repeats but may differ in a detail not shown here. Identical values can stand only once. Inconclusive results are not listed. More than one record can exist for a structure, and the calls need not agree. Active and inactive are the calls of the source. Unless noted, the call rests on the fitted dose curve; in most records, active means well fitted curve in the direction sought with a large enough effect in the repeat runs; inconclusive means weak or mixed curves; inactive means no such curve, though single readings can be large; an effect the other way counts as inactive or inconclusive.

Thyrotropin receptor (Homo sapiens), sequence (P16473 whole entry, looked up): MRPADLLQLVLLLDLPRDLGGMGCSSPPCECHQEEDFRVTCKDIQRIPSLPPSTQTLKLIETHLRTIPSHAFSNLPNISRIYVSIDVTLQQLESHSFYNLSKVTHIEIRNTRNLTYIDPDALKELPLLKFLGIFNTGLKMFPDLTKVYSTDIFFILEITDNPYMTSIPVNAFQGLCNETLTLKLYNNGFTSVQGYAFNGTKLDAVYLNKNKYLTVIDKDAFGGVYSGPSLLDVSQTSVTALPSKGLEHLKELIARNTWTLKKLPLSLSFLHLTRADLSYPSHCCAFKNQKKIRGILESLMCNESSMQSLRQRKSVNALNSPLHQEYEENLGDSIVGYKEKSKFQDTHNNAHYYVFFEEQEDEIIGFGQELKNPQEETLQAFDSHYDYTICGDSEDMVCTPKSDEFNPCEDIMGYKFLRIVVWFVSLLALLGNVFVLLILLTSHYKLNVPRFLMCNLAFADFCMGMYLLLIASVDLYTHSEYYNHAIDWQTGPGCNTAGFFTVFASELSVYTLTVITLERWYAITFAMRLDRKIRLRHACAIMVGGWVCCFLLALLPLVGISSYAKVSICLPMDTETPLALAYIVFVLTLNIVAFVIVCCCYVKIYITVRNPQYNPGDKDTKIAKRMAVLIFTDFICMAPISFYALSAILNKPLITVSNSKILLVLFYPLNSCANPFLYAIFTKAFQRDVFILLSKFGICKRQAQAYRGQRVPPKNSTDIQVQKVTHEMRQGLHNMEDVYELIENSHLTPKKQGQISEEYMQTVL
Nuclear receptor subfamily 1 group I member 3 (Homo sapiens), sequence (Q14994 whole entry, looked up): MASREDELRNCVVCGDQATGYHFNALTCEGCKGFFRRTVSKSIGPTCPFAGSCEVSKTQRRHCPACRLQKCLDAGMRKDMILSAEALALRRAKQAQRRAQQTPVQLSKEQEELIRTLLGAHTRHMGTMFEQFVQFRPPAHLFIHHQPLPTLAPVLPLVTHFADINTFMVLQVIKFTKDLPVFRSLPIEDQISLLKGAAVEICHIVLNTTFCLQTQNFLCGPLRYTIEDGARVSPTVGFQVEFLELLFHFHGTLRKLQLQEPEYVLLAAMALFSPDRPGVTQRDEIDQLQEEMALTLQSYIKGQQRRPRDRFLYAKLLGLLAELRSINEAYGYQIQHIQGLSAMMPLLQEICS
Luciferin 4-monooxygenase (Photinus pyralis), sequence (P08659 whole entry, looked up): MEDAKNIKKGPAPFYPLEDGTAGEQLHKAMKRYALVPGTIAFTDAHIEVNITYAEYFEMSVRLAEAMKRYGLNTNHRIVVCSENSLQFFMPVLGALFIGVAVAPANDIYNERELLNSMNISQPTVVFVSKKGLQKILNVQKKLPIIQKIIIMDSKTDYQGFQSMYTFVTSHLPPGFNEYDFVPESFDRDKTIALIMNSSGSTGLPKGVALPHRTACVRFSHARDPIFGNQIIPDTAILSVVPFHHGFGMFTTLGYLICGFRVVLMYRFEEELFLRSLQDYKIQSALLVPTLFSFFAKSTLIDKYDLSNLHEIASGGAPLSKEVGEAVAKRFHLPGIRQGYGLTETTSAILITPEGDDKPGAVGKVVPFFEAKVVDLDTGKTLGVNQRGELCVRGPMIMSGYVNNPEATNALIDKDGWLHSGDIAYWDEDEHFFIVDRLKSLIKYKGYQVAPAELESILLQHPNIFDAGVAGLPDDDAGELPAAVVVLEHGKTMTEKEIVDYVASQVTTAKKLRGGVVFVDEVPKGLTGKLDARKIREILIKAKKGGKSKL

As to `CCC[N+](CCC)(CCC)CCC`, the Potency entry in test [1], in test [2], in test [3], in [4], in [5] and in [6] was “inactive” each time. For the same compound, the Potency entry in test [7] and in test [8] was “inactive” in each case.
As to `C=CC(=O)OCC`, the Potency result in [1], in [9], in test [2], in test [3], in [4] and in test [10] was “inactive” in each case. Also, the Potency result in test [5], in [6] and in test [7] was “inactive” each time.
Turning to `CCOP(=O)(O)C(N)=O`, the Potency result in test [1], in test [11], in test [2], in test [3], in test [4] and in [10] was “inactive” each time. Further, the Potency result in test [5], in test [7] and in test [12] was “inactive” throughout.
Turning to `C[C@]12C=CC3=C4CCC(=O)C=C4CC[C@H]3[C@@H]1CC[C@@H]2O`, the Potency entry in [1], in [2], in test [3], in test [4], in [5] and in [7] was “inactive” in each case.
As to `Clc1ccc2ccccc2c1`, the Potency entry in test [13], in test [9], in test [11], in test [2], in [3] and in test [4] was “inactive” each time. The Potency result in test [10], in test [5], in [6], in test [7] and in [12] was “inactive” throughout.
`O=C1NC(=O)C(=O)C(=O)N1`: the Potency entry in test [1], in test [2], in test [3], in test [4], in test [10] and in [7] was “inactive” throughout. For the same compound, the Potency result in test [12] is “inactive”.
Consider `CCCCNC(=O)OCC#CI`, for which the Potency in [13] is 68.2 µM (active); in test [9], 43.1 µM (active) and 54.5 µM (active); in [2] it was 54.2 µM (active) and 68.6 µM (active); in [4] it was 30.6 µM (active); in test [5] it was 54.2 µM (active) and 24.3 µM (active); in test [7], 68.2 µM (active) and 61.1 µM (active). The Potency result in test [3] and in test [8] was “inactive” each time.
`CC(CC(C(N)=O)(c1ccccc1)c1ccccc1)N(C)C` (configuration not stated): the Potency entry in [1], in test [2], in test [3], in [4], in test [7] and in test [12] was “inactive” throughout.
In the case of `Nc1ccccc1C(=O)OCCc1ccccc1`, the Potency entry in test [1], in test [9], in test [5], in test [7] and in test [14] was “inactive” throughout. Also, the Potency in test [11] is 173 nM (active) and 122 nM (active); in test [3], 897 nM (active) and 796 nM (active); in test [8] it was 1.09 µM (active) and 1.37 µM (active).
Take `CCC(C)(C)O`: the Potency result in [1], in test [2], in test [3], in test [4], in test [5] and in test [6] was “inactive” throughout. The Potency result in [7] and in [12] was “inactive” each time.
In the case of `C[C@]12CC[C@H]3[C@@H](CCC4=CC(=O)CC[C@@H]43)[C@@H]1CC[C@@H]2OC(=O)CCc1ccccc1`, the Potency entry in [13], in test [9], in test [11], in test [2], in [3] and in [4] was “inactive” throughout. For the same compound, the Potency entry in test [10], in [5], in test [6], in [7], in test [14] and in [8] was “inactive” in each case. Also, the Potency entry in [12] is “inactive”.
`c1ccc2c(c1)-c1cccc3cccc-2c13`: the Potency result in [13], in test [9], in [2], in test [4], in test [10] and in [5] was “inactive” throughout. The Potency entry in test [7] and in test [12] was “inactive” throughout.
`CC(C)(C)NCC(O)c1cc(Cl)c(N)c(C(F)(F)F)c1` (configuration not stated): the Potency result in test [1], in test [9], in [3], in test [7], in test [14] and in test [8] was “inactive” each time. Also, the Potency in [12] was 2.1 nM (active).
With `CN1C[C@H](C(=O)N[C@]2(C)O[C@@]3(O)[C@@H]4CCCN4C(=O)[C@H](Cc4ccccc4)N3C2=O)C=C2c3cccc4[nH]cc(c34)C[C@H]21`, the Potency is 22 µM (active) in [1]; 24.4 µM (active) and 9.01 µM (active) in [2]; 40.1 µM (active) in test [3]. The Potency result in test [10], in [5], in test [6] and in [7] was “inactive” in each case.
On to `CCCC[N+](CCCC)(CCCC)CCCC`, for which the Potency entry in test [1], in [11], in [2], in test [3], in [4] and in test [10] was “inactive” throughout. Also, the Potency entry in [7] and in [8] was “inactive” each time.
Turning to `CCOP(=S)(S)OCC`, the Potency entry in test [1], in test [9], in test [2], in test [4], in [10] and in test [5] was “inactive” each time. Besides, the Potency result in test [7], in test [14], in test [8] and in [12] was “inactive” throughout. Further, in test [3], the Potency is 33.4 µM (active).
As for `C[CH2][Hg][S]c1ccccc1C(=O)O`, the Potency in test [1] was 1.23 µM (active) and 1.51 µM (active); in test [9], 1.93 µM (active) and 2.66 µM (active); in test [2] it was 6.86 µM (active) and 9.44 µM (active); in test [10] it was 12.2 µM (active) and 7.5 µM (active); in test [5], 12.2 µM (active) and 6.68 µM (active); in test [7] it was 4.33 µM (active) and 11.9 µM (active). Also, in test [8], the Potency was 1.22 µM (active) and 2.37 µM (active). Further, the Potency entry in test [6], in test [14] and in test [12] was “inactive” each time.
Consider `CCOC(=O)C1OC1(C)c1ccccc1` (configuration not stated), for which the Potency result in test [1], in [2], in [3], in test [10], in [5] and in [7] was “inactive” throughout. For the same compound, the Potency entry in test [12] is “inactive”.
`CCC(C)(C)c1ccc(O)c(C(C)(C)CC)c1`: the Potency was 12.2 µM (active) and 12.3 µM (active) in [1]; 24.3 µM (active) in test [9]; 48 µM (active) in test [2]; 60.4 µM (active) in test [4]; 60.4 µM (active) in [5]; 53.9 µM (active) and inactive in test [7]. Besides, the Potency in [14] was 60.4 µM (active) and inactive; in test [12], 13.5 µM (active) and 24.3 µM (active). For the same compound, the Potency entry in test [3], in test [6] and in [8] was “inactive” each time.
